D2 PAM-1 – human D2 receptor positive allosteric modulation; P14416; DiscoveRx D2 beta-arrestin cells, luminescence, 90 min; 100% = 57 uM dopamine signal; potentiation, % (test concentration not listed); 0.23% of 360,000 active; AID 624464; in the data active = potentiation above about 50%; inconclusive = mostly about 30% to 49%
Target sequence (P14416 whole entry, looked up): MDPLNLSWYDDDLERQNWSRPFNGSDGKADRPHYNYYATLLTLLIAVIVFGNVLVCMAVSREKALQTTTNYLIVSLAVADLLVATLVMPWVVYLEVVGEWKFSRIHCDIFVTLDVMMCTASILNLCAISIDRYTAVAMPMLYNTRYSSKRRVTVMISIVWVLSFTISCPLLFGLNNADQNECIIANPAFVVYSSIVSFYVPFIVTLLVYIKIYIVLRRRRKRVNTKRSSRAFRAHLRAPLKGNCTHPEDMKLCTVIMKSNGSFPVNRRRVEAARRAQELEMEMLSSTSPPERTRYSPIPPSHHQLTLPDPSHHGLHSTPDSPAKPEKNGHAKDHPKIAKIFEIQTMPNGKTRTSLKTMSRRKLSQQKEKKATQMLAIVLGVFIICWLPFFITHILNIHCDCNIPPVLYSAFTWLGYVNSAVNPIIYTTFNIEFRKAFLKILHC
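PathHunter D2 cells, attached overnight at 37 deg C, received compound in DMSO plus dopamine at EC20 (50 nM final) for 90 min at 37 deg C. Beta-arrestin recruitment was read as luminescence after 1 h with detection reagent at ambient temperature.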
D2 antag – antagonizes the human D2 dopamine receptor. HEK293 TREx D2 cells, calcium flux, dopamine EC80. inhibition, % at 10 µM. 2% of 340,000 active. AID 485344; in the data active = inhibition above about 30%; inactive = below that, where a call was filed
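Inhibition of EC80 dopamine-driven calcium flux, recorded kinetically, defines activity here; cells are a tetracycline-induced HEK293 T-REx line expressing force-coupled D2.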
D2 ag-1 – D2 dopamine receptor (human) agonism; 0.53% of 340,000 active; activation, % at 2 µM; HEK293 T-REx D2 cells, calcium flux agonist mode;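 active = activation over 3 SD above normal in the single-dose calcium agonist read, cut at about 30% in these data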
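Tetracycline-induced HEK293 T-REx cells with force-coupled D2 receptor, plated overnight at 30 C, loaded with no-wash calcium dye. After a 10 s baseline, compound was pin-added and calcium flux read kinetically for 180 s; calcium rises flagged agonists.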
D2 ag-2 – activates the human D2 dopamine receptor | P14416 | DiscoveRx PathHunter D2 beta-arrestin, luminescence, 90 min; 100% = 57 uM dopamine signal | activation, % (concentration not given with the values) | 0.084% of 360,000 active; in the data active = activation above about 40%; inconclusive = between about 15% and that limit
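DiscoveRx PathHunter D2 beta-arrestin cells (2,100/well) attached overnight, then compound-stimulated 90 min at 37 C in HBSS/10 mM HEPES/0.1% Tween-20 buffer; beta-galactosidase complementation read by luminescence after 1 h at ambient temperature. Dopamine 57 uM final (EC100) as control.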
D2 PAM-2 – positively modulates the human D2 dopamine receptor allosterically; P14416; HEK293 T-REx D2, calcium flux, EC20 dopamine potentiation; potentiation, % at 10 µM; 0.34% of 340,000 active; AID 485347;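 active = potentiation over 3 SD above the plate norm, cut at about 30% in these data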
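Potentiation of an EC20 dopamine calcium response measured kinetically over 180 s, after a preceding 180 s compound-only read flagging agonists. Cells: inducible Hek293 Trex D2 line, 4000/well, cultured overnight at 30 C before dye loading.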
Of the large screens only hits and unclear results are named; the others gave an inactive call. Only some compounds are listed: those with a hit (about 2.4% of all), similar ones and a draw of the others.

O=C(ON=C1CCN(S(=O)(=O)c2ccccc2)CC1)c1cccc(Cl)c1	D2 PAM-2 34
COc1ccc(N2CCN(C(=O)Nc3ccc(S(=O)(=O)N(C)C)cc3)CC2)cc1	D2 antag 41.1
COC(=O)c1ccccc1NC(=O)c1ccc2c(c1)CCN2S(C)(=O)=O	none (no result: D2 PAM-1, D2 antag, D2 ag-2)
COc1cccc(NC(=O)CCN2CCN(CCO)CC2)c1	none (no result: D2 PAM-1, D2 antag, D2 ag-2)
CCCCNC(=O)C1CCC(Cn2c(=O)c3sccc3n(Cc3ccccc3)c2=O)CC1 (stereo unspecified)	none (no result: D2 PAM-1, D2 antag, D2 ag-2)
O=C(NC(=S)Nc1ccc2oc(=O)ccc2c1)c1cccc(Cl)c1	D2 antag 30.4
OC(COc1ccccc1)CN1CCN(c2ccccc2)CC1 (stereo unspecified)	none (no result: D2 antag, D2 ag-1, D2 PAM-2)
O=C(CSc1nc(=O)[nH]c2c1CCCC2)Nc1ccccc1C(F)(F)F	none (no result: D2 PAM-1, D2 antag, D2 ag-2)
O=C(CCCCCN1C(=O)c2ccccc2C1=O)Nc1ccc(F)cc1	D2 antag 34.5
COc1cc(OC)c(NC(=O)CSc2nc3ccncc3[nH]2)cc1Cl	none (no result: D2 PAM-1, D2 antag, D2 ag-2)
Cc1ccc(CNC(=O)c2c(C)oc3nc(C)nc(N4CCOCC4)c23)cc1	none (no result: D2 PAM-1, D2 antag, D2 ag-2)
Cc1ccc(S(=O)(=O)Oc2ccccc2N2C(=O)C3CC=CCC3C2=O)cc1 (stereo unspecified)	D2 antag 40
Cc1ccc(S(=O)(=O)N(C)Cc2nc(-c3ccccn3)no2)cc1	none
Cc1cccc(S(=O)(=O)Nc2ccc(-c3cn4ccccc4n3)cc2)c1	none
COc1cc2c(cc1OC)CN(C(=O)c1ccc3nc[nH]c3c1)CC2	none
N#Cc1cccc(C(c2nnnn2C2CCCC2)N2CCC(Cc3ccccc3)CC2)c1 (stereo unspecified)	D2 PAM-2 40
Nc1ncnc(Nc2ccccn2)c1[N+](=O)[O-]	D2 antag 30.9
COC(=O)c1cc(NC(=O)CC2SCCNC2=O)cc(C(=O)OC)c1 (stereo unspecified)	D2 antag 34.9
COc1ccc(C(=O)NCc2cccnc2)cc1Br	none
CC(C)c1ccc(S(=O)(=O)N2CCN(CC(O)CN3CCOCC3)CC2)cc1 (stereo unspecified)	none
CC(C)(C)C1(c2ccccc2)NC(=O)N(CC(=O)N2CCOCC2)C1=O (stereo unspecified)	D2 antag 43.8
Cc1cccc(NC(=O)CCCCCN2C(=O)c3ccccc3C2=O)n1	D2 antag 34.5
COC(=O)c1ccc(NC(=O)CSc2nnnn2C2CCCCC2)cc1	D2 antag 42
CCN=c1scc(C)n1/N=C/c1ccc(O)c(O)c1O	D2 PAM-1 117, D2 ag-1 32, D2 ag-2 49
CCCCn1c(-c2nonc2N)nc2ccccc21	none
COc1ccc(-c2[nH]c(-c3ccccc3)nc2SCC(=O)Nc2ccc3c(c2)OCO3)cc1	none (no result: D2 PAM-1, D2 antag, D2 ag-2)
CCOC(=O)COn1c(-n2nc(C)cc2C)nc2ccccc2c1=O	D2 antag 33
CCc1ccc(Cn2c(CNS(=O)(=O)c3ccc(Cl)s3)nc3cccnc32)cc1	none (no result: D2 PAM-1, D2 antag, D2 ag-2)
CCn1c(=O)n(-c2ccc(F)cc2)c(=O)c2sc3ccccc3c21	none (no result: D2 PAM-1, D2 antag, D2 ag-1, D2 ag-2)
Cc1cc2nc(CCN(C(=S)NCC3CCCO3)C3CCCC3)[nH]c2cc1C (stereo unspecified)	D2 antag 31
COC(=O)c1c(-c2cccs2)csc1NC(=O)CN1CCOCC1	D2 PAM-2 33
COc1ccc(/C=N/NC(=O)C(=O)NCc2cccnc2)cc1OC	D2 antag 33
COc1cc(/C=C/C(=O)Nc2ccc3nc4n(c(=O)c3c2)CCCC4)cc(OC)c1OC	none
COc1ccc(CNC(=O)C(=O)NCC(c2ccco2)S(=O)(=O)c2ccc(Cl)cc2)cc1 (stereo unspecified)	none (no result: D2 PAM-1, D2 antag, D2 ag-2)
COc1cccc(CNS(=O)(=O)c2ccc3c(c2)N(C)CCO3)c1	D2 antag 39
Brc1cccc(OCCCCN2CCCCC2)c1	D2 antag 88
O=C(COC(=O)c1ccc(O)cc1)Nc1ccccc1[N+](=O)[O-]	D2 antag 38.5
O=C(CN1CCC(NC(=O)C2CC2)CC1)Nc1cccc(F)c1	D2 antag 31.5
NS(=O)(=O)c1ccc(NC(=O)CN2C(=O)COc3ccc(Cl)cc32)cc1	none (no result: D2 PAM-1, D2 antag, D2 ag-1, D2 ag-2)
CC1=CC(C)(C(Cl)Cl)C(C)=CC1=O (stereo unspecified)	D2 PAM-2 70
Cc1cc([N+](=O)[O-])nn1CC(=O)NC(C)c1ccccc1 (stereo unspecified)	none
CCc1ccc(NC(=O)C2CCN(S(=O)(=O)c3ccc4c(c3)NC(=O)CO4)CC2)cc1	none
Cc1cc(C)c(NC(=O)C2CCN(c3nc4ccccc4n4cccc34)CC2)c(C)c1	none (no result: D2 PAM-1, D2 antag, D2 ag-2)
Clc1ccc(CN2CCC(c3ccccc3)CC2)cc1	D2 antag 84.7
CC(CN1CCN(CCOCCO)CC1)CN1c2ccccc2Sc2ccc(Cl)cc21 (stereo unspecified)	none (no result: D2 antag, D2 ag-1, D2 PAM-2)
COc1ccc(CCNC(=O)CCN2C(=O)C3CC=CCC3C2=O)cc1OC (stereo unspecified)	D2 antag 64.1
COc1ccccc1NC(=O)CCS(=O)(=O)c1ccc2c(c1)oc(=O)n2C	D2 antag 31
CCc1ccccc1NC(=O)N1CCCC(CCC(=O)N(C)CCc2ccccn2)C1 (stereo unspecified)	D2 antag 33
CCOC(=O)CSc1nc(C)cc(Oc2ccc(=O)n(C)n2)n1	D2 antag 36
Cn1c(C(=O)N2CCN(Cc3ccc4c(c3)OCO4)CC2)cc2sccc21	D2 antag 100
O=C(CN1CCN(Cc2ccccc2)CC1)NCc1ccc(Cl)cc1	none
CCOC(=O)c1[nH]c(=O)[nH]c1CSc1nc(C)cc(C)n1	D2 antag 32
Cc1ccc(S(=O)(=O)NCC2CCC(C(=O)NCCc3ccc(Cl)cc3)CC2)cc1 (stereo unspecified)	none (no result: D2 PAM-1, D2 antag, D2 ag-2)
COc1cc(/C=N/NC(=O)C(C)Nc2n[nH]c(=O)[nH]c2=O)ccc1O (stereo unspecified)	none (no result: D2 antag, D2 ag-1, D2 PAM-2)
COc1ccc(S(=O)(=O)NC(C)C(=O)N2CCCC2)cc1C (stereo unspecified)	D2 antag 32
CN(CC(=O)Nc1cccc(S(=O)(=O)N(C)C)c1)Cc1ccccc1	D2 antag 33
COc1ccc(Cl)cc1NC(=O)c1cc(S(=O)(=O)N2CCc3ccccc32)cn1C	none (no result: D2 PAM-1, D2 antag, D2 ag-2)
CS(=O)(=O)N1CCC(C(=O)Nc2ccc(OCc3ccccc3)cc2)CC1	D2 antag 45
COc1ccc(OCC(=O)OCc2cc(=O)n3nc(C4CC4)sc3n2)cc1	none (no result: D2 PAM-1, D2 antag, D2 ag-2)
NC(=O)NNC1=Nc2cccc3cccc1c23	none
COc1ccc(CCN2C(=O)c3oc4cc(C)cc(C)c4c(=O)c3C2c2ccc(F)cc2)cc1OC (stereo unspecified)	none (no result: D2 PAM-1, D2 antag, D2 ag-2)
CC(C)(C)C(=O)COC(=O)c1c2c(nc3ccccc13)CCC2	D2 PAM-2 39
COc1ccc(C(=O)C2CCCN(Cc3cccn3-c3ccccn3)C2)cc1F (stereo unspecified)	none (no result: D2 antag, D2 ag-1)
Cc1ccc(N2CCN(CCCCN3C(=O)C4CCCN4C3=O)CC2)cc1 (stereo unspecified)	none (no result: D2 antag, D2 ag-1)
